# Assay outcomes deposited in PubChem BioAssay by National Center for Advancing Translational Sciences (NCATS).
# HCV inh = HCV inhibition | Huh7.5.1 HCVcc-Cre infection, luciferase reporter, 44 h | Potency, µM (series often up to 41.8 µM), inactives show at the top dose activity change, negative = inhibition, actives largely listed as inhibitors | actives 3.4% (n = 340,000) | AID 651820; note: potency is the fitted concentration of half-maximal effect; % is set by controls: 0 for no effect and ±100 for the full control effect
#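 1,000 cells/well; 4 h culture; + compound; + HCVcc-Cre (~0.5 moi); 44 h; luciferase substrate, RT 15 min; read 15 sec.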
# CHX counter = counter-screen for Shiga toxin inhibitors: cycloheximide protein synthesis inhibition; cell reporter, cycloheximide protein synthesis inhibition counterscreen; actives 12% (n = 300,000); AID 2314; max response, %; in the data active = max response mostly above about 13%, no sharp cut-off; inactive = mostly below about 14%; note: read at 38.3 µM for the half of the compounds with a filed dose; 0% is about no effect
# Pf growth 96h = inhibits malaria parasite growth, 96 h | P. falciparum luciferase reporter growth, 96 h | actives 6.9% (n = 320,000) | Potency, µM (highest dose often 28.7 µM), for inactives: at the highest dose activity change, negative = inhibition, actives largely listed as inhibitors; note: potency is the fitted concentration of half-maximal effect; % is set by controls: 0 for no effect and ±100 for the full control effect
#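 Infected RBCs, 2% Hct / 0.05% parasitemia final; luciferase-reporter P. falciparum; cpd 96 h, 37 C, 5% CO2; luciferase detection reagent; luminescence.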
# Pf growth 48h = inhibits P. falciparum growth in the first generation, 48 h; P. falciparum luciferase growth in erythrocytes, 48 h; Potency, µM (titrated, usually from 28.7 µM), without a hit: at the highest dose activity change, negative = inhibition, actives largely listed as inhibitors; actives 5.9% (n = 310,000); AID 504832; note: potency is the fitted concentration of half-maximal effect; % is set by controls: 0 for no effect and ±100 for the full control effect
#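 A one-generation exposure of luciferase-tagged malaria parasites in RPMI 1640/Albumax erythrocyte culture, 37 C and 5% CO2. Inhibition is inferred from decreased luminescence after adding detection reagent.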
# Shiga toxin inh = Shiga toxin inhibition; actives 9.2% (n = 290,000); inhibition, % at 38.7 µM; Vero cells, Shiga toxin protein synthesis inhibition reporter; in the data active = inhibition mostly above about 28%, no sharp cut-off; inactive = mostly below about 43%; note: 0% is about no effect
# AMA1-RON2 inh = disrupts binding of P. falciparum AMA1 to RON2; AlphaScreen AMA1-biotinylated RON2 peptide binding; Potency, µM (titrated, usually from 58.2 µM), for inactives: at the top dose activity change, negative = inhibition, most hits filed as inhibitors; actives 0.2% (n = 360,000);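 note: potency is the fitted concentration of half-maximal effect; 0% = vehicle wells and -100% = peptide control; nearly all actives have a fitted effect of over 45% in size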
#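 AMA1 (3D7) with his tag at 25 nM final met compounds first, then biotinylated RON2 peptide at 25 nM; detection used donor plus acceptor beads, 10 µg/mL apiece, read by AlphaScreen after 30 min at room temperature.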
# * = called active by the depositor; i = inactive; u = inconclusive; x = no result shown; [ ] = dose if it differs, or a comment. In the library only some 21% were active in any assay of this set; here they are far more common. Unless noted, calls come from the whole dose curve; as a rule, active = well fitted curve in the direction sought with a large enough effect; inconclusive = small, poorly fitted or top-dose-only effect, or another doubt; inactive = no such curve, though single readings can be large; an effect the other way counts as inactive or inconclusive.
SMILES,HCV inh,CHX counter,Pf growth 96h,Pf growth 48h,Shiga toxin inh,AMA1-RON2 inh
O=C(c1cccc(COc2cccc3ccccc23)c1)N1CCCC1,u,40*,142%,47%,47*,-8%
Cc1ccc(-c2ccc(/C=C3\SC(N4CCOCC4)=NC3=O)o2)cc1,13µM*,7,6%,u,22,5%
Clc1ccc(-c2cn3c(n2)SCC3)cc1,-19%,38*,u,i,162*,11%
O=[N+]([O-])c1ccccc1-c1nc(-c2ccc(Br)o2)no1,u,30*,u,122%,88*,25µM*
Cc1ccnc(NC(=O)CCN2C(=O)c3ccccc3S2(=O)=O)n1,10%,x,76%,7%,x,-4%
O=C(c1ccc(C(F)(F)F)cc1)N1CCC(=O)N(C(COCc2ccc(Cl)cc2)Cc2ccccc2)CC1 (configuration not stated),2%[8.37 µM],2,u,u,-10,18%
COCCNC(=O)CNC(=S)N(Cc1ccccc1)Cc1cccnc1,u,-3,12µM*,7%,-9,3%
N/C(=N\OC(=O)CSc1ccccc1)c1cccc([N+](=O)[O-])c1,-9%,33*,33%,33%,15,-13%
CN(C(=S)NC(=O)/C=C/c1ccc(F)cc1)C1CCCCC1,4%,17,u,u,24,32%
CCSC1=N/C(=C/c2ccsc2)C(=O)N1c1ccccc1,u,-2,7.4µM*,20%,-9,26%
O=C(NC1CCCCCC1)C1CCN(C(=O)c2cccc(Cl)c2)CC1,-6%,-2,17%,4%,3,21%
CC(=O)N1CCc2ccc(S(=O)(=O)N3CCc4ccccc43)cc21,22µM*,7,10%,13µM*,-4,-1%
COc1cc2c(cc1OC)C(=O)C(Br)CC2 (configuration not stated),x,x,x,x,x,-30%
NS(=O)(=O)c1ccc(CNC(=O)c2sccc2-c2ccccc2)cc1,0%,-2,12%,-9%,-11,17%
OC[C@@H]1CN(Cc2ccc(Cl)cc2)C[C@H](n2cnc3c(NCc4ccc(F)cc4)ncnc32)O1,x,x,x,x,x,-18%
CC(=O)NCCC(=O)Nc1nc2c(ccc3ccccc32)s1,-9%,15*,20%,30%,20,-4%
COc1cccc(/C=N/Nc2nnc(C)n2N)c1OCc1ccccc1Cl,22µM*,3,-27%,u,3,17%
CC(C)CNC(=O)c1cccc(NC(=O)C(C)Oc2ccccc2)c1 (configuration not stated),-3%,-3,u,1%,-9,8%
c1ccc2nc(-c3nc4ccccc4o3)ccc2c1,-7%,6,x,-4%,10,18%
CC(=O)Nc1ccc(-c2cc(-c3ccc(NC(C)=O)cc3)nc(-c3ccccc3)n2)cc1,u,-1,u,7%,15,-3%
CCOc1ccccc1C(=O)Nc1ccc(S(=O)(=O)N2CCN(C)CC2)cc1,-24%,-2,u,-6%,-6,-2%
O=C(O)CCCCCn1c(SCc2cc(=O)n3cc(Cl)ccc3n2)nc2ccsc2c1=O,5%,-3,11%,u,16,1%[11.6 µM]
COc1ccc2c(c1)CCc1c(C(=O)NCc3ccco3)noc1-2,-13%,34*,u,95%,67*,-1%
CC1=C(C(=O)Nc2ccccc2C)C(c2ccc[nH]2)n2ncnc2N1 (configuration not stated),x,5,x,x,14,x
CC1CCN(C(=S)Nc2ccc(SC(F)F)cc2)CC1,u,59*,217%,107%,64*,-5%
SMILES,HCV inh,CHX counter,Pf growth 96h,Pf growth 48h,Shiga toxin inh,AMA1-RON2 inh
CCCCn1cnc2c(SCc3ccccc3F)nc(N)nc21,-2%,x,x,x,x,-1%
COc1ccccc1Cc1c(C(C)(C)C)nc2c3ccccc3ccn12,x,x,x,x,x,-9%
Cc1cccc(C)c1NC1=NCCCCC1,33%,-2,15%,1%,-2,-3%
CSc1ncc(Cl)c(C(=O)NCc2cccnc2)n1,-4%,12,32%,37%,-3,-2%
Cc1ccc(-n2ncc3c(NCc4ccco4)ncnc32)cc1C,17%,51*,u,71%,91*,8%
CN(/N=C/c1cc([N+](=O)[O-])ccc1O)c1ccccc1,u,22*,u,34%,17,6%
COc1ccccc1N=C1SC(C(=O)Nc2ccc(F)cc2)CC(=O)N1C (configuration not stated),9%,-3,u,10µM*,0,-8%
COc1ccccc1NC(=O)N(Cc1ccccc1)c1ccccn1,2%,10,u,12µM*,32*,12%
CC(=O)OCC(NC(=O)C(CCCCNC(=O)OCc1ccccc1)NC(=O)OC(C)(C)C)C1OC(n2cc(C)c(=O)[nH]c2=O)C(OC(C)=O)C1OC(C)=O (configuration not stated),x,-2,x,x,-7,x
Cc1ccsc1CNC(=O)C1(C)CCN1C(=O)C(C)C (configuration not stated),x,x,x,x,x,0%
CCC1(CC)NC(=O)N(CC(=O)OCC(=O)Nc2cc(OC)ccc2OC)C1=O,-6%,x,33%,-14%,x,0%
COc1ccccc1NC(=O)COC(=O)C1=NN(c2ccccc2)C(=O)CC1,-2%,x,x,x,x,-14%
Cc1c(NC(=O)COC(=O)Cc2ccc(F)cc2)c(=O)n(-c2ccccc2)n1C,1%,x,4%,u,x,-1%
CCOC(=O)Cc1csc(SCC(=O)NC2CCCC2)n1,1%,x,64%,0%,x,16%
CCc1nnc(NS(=O)(=O)c2ccc(NC(=O)c3cccc(Cl)c3)cc2)s1,15%,-1,28%,7%,21,-1%
CC(=O)O[C@]1(C(C)=O)CCC2C3C=C(C)C4=CC(=O)CC[C@]4(C)C3CC[C@@]21C (some centres not stated),u,7,u,u,4,0%
O=C(NCCc1c[nH]c2ccccc12)c1ccc2c(c1)OCO2,-14%,54*,299%,177%,108*,-1%
CCc1cc(Cn2nc(-c3ccccc3)cc2C(=O)NCc2cccc(C(F)(F)F)c2)on1,u,x,u,u,x,7%
COc1ccc(S(=O)(=O)N2CCc3ccccc32)cc1OC,1%,4,129%,19%,-5,2%
O=C(N/N=C/c1ccc(F)cc1)c1cccc(NC(=O)c2ccc(F)cc2)c1,-19%,34*,u,u,100*,-7%
